Compound activity as filed in PubChem BioAssay.
An excerpt weighted towards active compounds, which were near 6.8% of everything screened.
Spn DPM-DC inh: inhibitors of Streptococcus pneumoniae diphosphomevalonate decarboxylase; actives 0.49% (n = 65,000); purified DPM-DC, PK/LDH coupled NADH fluorescence; calls only at 10 µM;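 active = the 320 compounds with the highest percent inhibition in the single-dose primary screen, excluding strongly autofluorescent ones, cut at about 32% in these data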;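 note: kinetic rate of NADH fluorescence loss reporting ADP formed by the decarboxylase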
Spn PMK inh: blocks S. pneumoniae phosphomevalonate kinase; inhibition, % at 10 µM; purified PMK, PK/LDH-coupled NADH absorbance 340 nm; actives 0.49% (n = 65,000);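 active = top-ranked compounds by inhibition in the single 10 µM screen, taking a fixed number of the strongest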
Spn MK inh: blocks S. pneumoniae mevalonate kinase. purified MK, PK/LDH-coupled NADH absorbance 340 nm. inhibition, % at 10 µM. actives 0.48% (n = 65,000);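 active = ranked among the strongest by inhibition in the single 10 µM screen, a fixed top-ranked set picked for dose follow-up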
NADH enzymes: blocks coupling enzymes of NAD/NADH assays | coupled PK/LDH NADH assays, four targets | IC50, µM (top dose mostly 10 µM) | actives 0.02% (n = 65,000);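 active = single-dose screening hits from any of four coupled enzyme assays that gave an IC50 when retested across doses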;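 note: the DPM-DC format reads NADH fluorescence rather than 340 nm absorbance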
Fluor 339 460: intrinsic fluorescence of library compounds, ex339/em460 – biochemical, MLSMR library, data from DPM-DC assay, artefact control, profiling panel. actives 5.5% (n = 65,000). compound autofluorescence, ex339/em460 nm, NADH buffer; hits give high values; 1 = no-compound wells, NADH background. fluorescence fold increase at 10 µM;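 active = at 10 µM, mean starting fluorescence two-fold or more over control wells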;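 note: signal is the first read of a kinetic run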
Abs 340nm: compound absorbs light at 340 nm | 65,000 tested, under 10 active | AID 708 | fold change at 10 µM | compound absorbance at 340 nm, fold over control;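 active = at 10 µM dose, initial 340 nm absorbance at least 2 fold that of control wells; inactive = change under 2 fold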;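 note: initial absorbance extrapolated from kinetic A340 decline of NADH oxidation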
Numbers stand for hits; . = inactive; / = not tested or not shown; + = active, no number.

SMILES	Spn DPM-DC inh	Spn PMK inh	Spn MK inh	NADH enzymes	Fluor 339 460	Abs 340nm
Nc1c(S(=O)(=O)c2ccccc2)c2nc3ccccc3nc2n1/N=C/c1ccco1	.	.	.	.	.	.
CN(C)CCNC(=O)c1coc(=O)c(Br)c1	/	.	.	.	3.7	.
C=CCNc1oc(-c2cccc3ccccc23)nc1C#N	/	.	.	.	2.93	.
CCn1c(=N)c(C(=O)NC)cc2c(=O)n3cccc(C)c3nc21	/	.	.	.	3.9	.
CC1Cc2ccccc2N1C(=O)c1cc2c(=O)n3ccccc3nc2n1C (configuration not stated)	.	.	.	.	.	.
CCOC(=O)CSc1nc(C)c2cc(OC)ccc2n1	/	.	.	.	3.7	.
Cc1ccc(C2Nc3ccccc3-c3nc4ccccc4n32)o1 (configuration not stated)	/	.	.	.	2.45	.
Cn1cc(Cl)nc1C(O)c1ccccc1 (configuration not stated)	.	.	.	.	.	.
Cn1c(=O)c2c(nc(SCC(=O)NC3CCCCC3)n2C)n(C)c1=O	.	.	.	.	.	.
COc1cccc(N2CCN(Cc3coc4c(Cl)cc(Cl)cc4c3=O)CC2)c1	.	.	.	.	.	.
Cn1c(=O)c2ncn(CC(=O)Nc3ccc4oc(-c5cccc6ccccc56)nc4c3)c2n(C)c1=O	/	.	.	.	3.69	.
CCCCn1ccc(=O)c2c(C(F)(F)F)nccc21	.	.	.	.	.	.
CCCOC(=O)C1=C(C)NC2=C(C(=O)CCC2)C1c1cccs1 (configuration not stated)	.	.	.	.	.	.
Cc1cccc2cc3c(N)c(C(=O)N4CCOCC4)sc3nc12	.	.	.	.	.	.
CC(C)(C)c1csc(NC(=O)c2cccs2)n1	.	.	.	.	.	.
Cc1ccc(NC(=O)NC(=O)N(c2ccccc2)S(C)(=O)=O)cc1	.	.	.	.	.	.
COc1ccc(NC(=O)COc2ccccc2)c(OC)c1	.	.	.	.	.	.
CCN(CC)CCCNC(=O)c1ccccc1C	.	.	.	.	.	.
C=CCOC(=O)COc1ccc2c(C)c(C)c(=O)oc2c1	/	.	.	.	2.15	.
CCOC(=O)c1cccc(NC(=O)CN(c2ccc(C)cc2)S(=O)(=O)c2c(C)n[nH]c2C)c1	.	.	.	.	.	.
N/C(=N\S(=O)(=O)c1ccc(Cl)s1)c1ccccc1	.	.	.	.	.	.
O=c1[nH]c2cc3c(cc2cc1CN(CC1CCCO1)S(=O)(=O)c1ccccc1)OCCO3 (configuration not stated)	/	.	.	.	3.77	.
Cc1cc(C(=O)Nc2sc(C)c(-c3ccc(F)cc3)c2C(N)=O)no1	.	.	.	.	2.3	.
CCCCc1ccc(NC(=O)COCC)cc1	.	.	.	.	.	.
CCOC(=O)c1[nH]c2cc(OC)c(OC)cc2c1NC(=O)C(C)N1CCN(Cc2ccccc2)CC1 (configuration not stated)	/	.	.	.	2.5	.
SMILES	Spn DPM-DC inh	Spn PMK inh	Spn MK inh	NADH enzymes	Fluor 339 460	Abs 340nm
Cc1cc(=O)[nH]c2c(C)c(N)ccc12	/	.	.	.	3.9	.
CN(C(=O)c1cc2nc(-c3ccco3)cc(C(F)(F)F)n2n1)C1CCCCC1	/	.	.	.	2.18	.
COCCCn1cnc2c(c1=O)c1nc3ccccc3nc1n2-c1ccccc1	.	.	.	.	3.1	.
Cc1cc(C)c(S(=O)(=O)NCc2cn3c(C)csc3n2)c(C)c1	.	.	.	.	.	.
Cc1ccnc2ccc(-c3nc4ccccc4o3)cc12	/	.	.	.	5	.
Cn1nc(-c2ccc(Cl)cc2)c2cc(C(=O)N3CCOCC3)sc21	.	.	.	.	.	.
COC(=O)/C=c1\sc2ncnn2c1=O	.	.	.	.	.	.
CCCc1cc(=O)oc2cc(C)cc(OCc3nn[nH]n3)c12	/	.	.	.	3.8	.
COc1cc(C(=O)NCCC(=O)NCCN2CCCCCC2)cc(OC)c1OC	.	.	.	.	.	.
COc1ccc(NC2CC(=O)NC2=O)cc1 (configuration not stated)	.	26	.	.	.	.
Cc1cc(NC(=O)COC(=O)C(Nc2ccc(C(F)(F)F)cc2Cl)C(C)C)no1 (configuration not stated)	.	.	.	.	.	.
O=C(COc1ccccc1Cl)NCc1ccncc1	.	.	.	.	.	.
CCCc1nc(N2CCOCC2)c(C#N)c2c1CCCC2	.	.	.	.	.	.
COc1cc(C(=O)OCCN2CCOCC2)cc(OC)c1OC	.	.	.	.	.	.
CCN(CC)CC(=O)Nc1cc(C)c2c(=O)oc3ccccc3c2n1	.	.	.	.	.	.
COc1cc2c(cc1OC)-c1cc(NC3CCCCCC3)nc(=O)n1CC2	/	.	.	.	3.3	.
Cn1c2ccccc2c2c(C(=O)NCCCN3CCCC3=O)cn(C3CCCCC3)c(=O)c21	/	.	.	.	2.46	.
C=CCn1c(=N)c(C(=O)NCCCOC)cc2c(=O)n3ccccc3nc21	/	.	.	.	3.7	.
CC1OC(Nc2cccc3ccccc23)C(O)C(O)C1O (configuration not stated)	/	.	.	.	2.15	.
Cc1ccc(S(=O)(=O)C2(C(=O)N3CCCCC3C)CC2)cc1 (configuration not stated)	.	.	.	.	.	.
CCOc1ccccc1-c1nc(C(N)=O)c2[nH]c(=O)n(-c3ccccc3)c2n1	.	.	.	.	3	.
COc1cc(C2C(C#N)=C(N)Oc3cc(C)n(Cc4ccccn4)c(=O)c32)cc2c1OCO2 (configuration not stated)	.	.	.	.	.	.
c1ccc2c(c1)NC1(CCCC1)n1c-2nc2ccccc21	/	.	.	.	5	.
Cc1nnc2sc(-c3ccc(-c4ccc(Cl)c(C(F)(F)F)c4)o3)nn12	/	.	.	.	3.71	.
O=C(COc1ncnc2ccccc12)NCCC1=CCCCC1	.	.	.	.	.	.
C#Cc1ccc(C(=O)Nc2cc(C(N)=O)ccc2N2CCOCC2)cc1	.	.	.	.	.	.
CC(C)Cc1nc(N2CCN(C(=O)C(C)C)CC2)c(C#N)c2c1CCC2	/	.	.	.	2.1	.
COc1nc(-c2ccc(C)cc2)ccc1-c1noc(-c2cccnc2)n1	/	.	.	.	3.5	.
